The text below walks through data of publication PMC7819943, “Rice protein-binding microarrays: a tool to detect cis-acting elements near promoter regions in rice”.

Over roughly 35,000 sequences, “fluorescence intensity (a.u.)” has its median near 10,000; the highest 2% begin near 52,000. Only a selection was taken, and the highest values are over-represented in it overall.

In the assay the target is T1, OsWOX13 (Oryza sativa, UniProt Q5QMM3 1-267).
T1 sequence: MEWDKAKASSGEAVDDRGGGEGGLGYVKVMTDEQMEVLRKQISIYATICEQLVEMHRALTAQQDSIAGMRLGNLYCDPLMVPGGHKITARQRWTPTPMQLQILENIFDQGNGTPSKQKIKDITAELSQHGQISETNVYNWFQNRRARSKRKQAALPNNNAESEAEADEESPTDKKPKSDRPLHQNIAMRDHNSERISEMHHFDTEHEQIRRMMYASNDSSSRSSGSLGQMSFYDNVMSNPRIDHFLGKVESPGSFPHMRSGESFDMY
Briefly: protein-binding microarray (RPBM); PBS, 2% BSA, 51.3 ng/ul salmon testes DNA, 50 uM zinc acetate, 200 nM TF, 25 C, 1 h; high values mean tight binding. The following applies: protein: recombinant; tags: N-terminal polyhistidine and DsRed monomer fusion (pET32a); label: CyDye5-dUTP incorporated in the synthesized complementary strand; 3' TTTTT single-stranded linker to array surface; dsDNA, one strand shown. In short, it runs like this:
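Transcription factors were made in E. coli BL21-CodonPlus as N-terminal fusions to a polyhistidine tag and DsRed, then purified on Ni–NTA. After primer extension with Cy5-dUTP and blocking with 2% BSA, a custom Agilent array was exposed for 1 h at 25 °C to 200 nM protein in PBS, 2% BSA, salmon testes DNA and 50 µM zinc acetate. Washed arrays were scanned on an Axon 4000B, and the binding signal is per-feature fluorescence intensity in arbitrary units.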
Consider “CTGATTGGCCATGAGTCCAGAGATAGCATTGAACACAGGACGGAGTCACCTAGTGCAG”, for which the binding signal was 32400 fluorescence intensity (a.u.).
In the case of “GGGAGTAATTGAATATGCCTTTTGGGCTGCCATCTGCCCACGGAGTCACCTAGTGCAG” it was 26800 fluorescence intensity (a.u.); in that of “TTTGATTTGATTCGTGTGCTCCCCGCCGCCTTCGATCCCTCGGAGTCACCTAGTGCAG”, 43600 fluorescence intensity (a.u.); in that of “CTTAATTGCGCGCGAATGGAGTAATACTAGTACTAGTATACGGAGTCACCTAGTGCAG”, 15100 fluorescence intensity (a.u.).
In the case of “GACTAAATTTTAATCCCTATCACATCGGATATTTGACACTCGGAGTCACCTAGTGCAG”, the binding signal was 7230 fluorescence intensity (a.u.).
For “AGGCCCAATTACTGATCGAAATTTCGATGATTTCGATCGACGGAGTCACCTAGTGCAG” the value was 18500 fluorescence intensity (a.u.); for “CCAATTGGAATGCATTGTCTATTTGTTGTCTAGATCTCTCCGGAGTCACCTAGTGCAG”, 3760 fluorescence intensity (a.u.); for “AATCTCCTAATTATGTATTGCCCAAATCCATTTATTTTCCCGGAGTCACCTAGTGCAG”, 7170 fluorescence intensity (a.u.).
In the case of “ACATAACATATGAGATTGAAATTTCTTGAACCATACATTACGGAGTCACCTAGTGCAG” it was 9950 fluorescence intensity (a.u.).
As for “CTCACATGTTAATTACCATCAATGTATTTTACTCTTTTAACGGAGTCACCTAGTGCAG”, the binding signal is 16700 fluorescence intensity (a.u.).
Take “TTTATACGAAAATCAATAATTATAGCAGATATCCACAAGGCGGAGTCACCTAGTGCAG”: the binding signal is 5700 fluorescence intensity (a.u.).
On to “ACCTTTTCCGCGTGTTGTGTCTGTTTGTTGAAGATGAATTCGGAGTCACCTAGTGCAG”, for which the binding signal is 3280 fluorescence intensity (a.u.).
In the case of “TGCTAATGACTGATTAATTAGGCTTAATAAATTCGTCTTGCGGAGTCACCTAGTGCAG” it was 35300 fluorescence intensity (a.u.).
As for “TGCTAATGACTGATTAATTAGGCTTAATAAATTTGTCTCGCGGAGTCACCTAGTGCAG”, the binding signal was 64800 fluorescence intensity (a.u.).
In the case of “AATGCTAATGACAGATTAATTAGGCTTAATAAATTTGTCTCGGAGTCACCTAGTGCAG” it was 29500 fluorescence intensity (a.u.); in that of “TATAATAATTAAAACTCAATCAATCATACGTTAATAGCACCGGAGTCACCTAGTGCAG”, 20000 fluorescence intensity (a.u.).
For “ATGATGATTGTTAGTGGATGATGATGTGTCATCTTGTTAACGGAGTCACCTAGTGCAG” the value was 38400 fluorescence intensity (a.u.); for “CACGGATTATTTTGAGCAATTACCGCTCTAATCCGGGGCGCGGAGTCACCTAGTGCAG”, 3600 fluorescence intensity (a.u.).
As for “ACACATAATGTAATCTATTTTGATATAACCAAAAGCTGTTCGGAGTCACCTAGTGCAG”, the binding signal is 7540 fluorescence intensity (a.u.).
In the case of “TGGTCCTTTACATTGCAATTAATTTGTTTGGAATTTATTACGGAGTCACCTAGTGCAG” it was 8240 fluorescence intensity (a.u.).
With “GTATAATTGACAGATGAATTTCACGCAAGAGTATATTGAGCGGAGTCACCTAGTGCAG”, the binding signal was 55900 fluorescence intensity (a.u.).
In the case of “CAGTATATAAATAATTTGAATTAGATGAGATATATCCTAGCGGAGTCACCTAGTGCAG” it was 8160 fluorescence intensity (a.u.); in that of “ATATATATTGATTATATGTTTATTTTGTATGAAGATGTTCCGGAGTCACCTAGTGCAG”, 34900 fluorescence intensity (a.u.); in that of “GATTATAATTTGTAAGATAATTGACCATGGAGAAGATTCACGGAGTCACCTAGTGCAG”, 16300 fluorescence intensity (a.u.).
For “AATTATTGATTTGATGAAACTAATTTAGTATTATAAAGAGCGGAGTCACCTAGTGCAG”, the binding signal was 51000 fluorescence intensity (a.u.).
In the case of “GATAATTGACAAGATTGAACCATATGTGATGTATTATTTCCGGAGTCACCTAGTGCAG” it was 53200 fluorescence intensity (a.u.); in that of “GGATGTCATGATAATTGACTTATGACAATGTGATTATTTCCGGAGTCACCTAGTGCAG”, 19700 fluorescence intensity (a.u.).
As to “AGATAATTTGTGATTGATGTCATAGTAGTAGAGAAAACCACGGAGTCACCTAGTGCAG”, the binding signal is 46800 fluorescence intensity (a.u.).
In the case of “TATAATTGATTATTGTGACCTCATGATAGAGACAAGACCACGGAGTCACCTAGTGCAG” it was 53500 fluorescence intensity (a.u.); in that of “ATCTCAATCAGCAACACAAATGACCCTGACCCACGATCCACGGAGTCACCTAGTGCAG”, 20900 fluorescence intensity (a.u.).
For “GCCGTTAGTTAATTATTATCCGGTAAAGAAGATTAGTAGTCGGAGTCACCTAGTGCAG” the value was 12200 fluorescence intensity (a.u.); for “CGTTTCTTGATTCGATGGTTGATGGATTTTGGTTTGTGGACGGAGTCACCTAGTGCAG”, 4980 fluorescence intensity (a.u.); for “GCACACATGATCAATCAATTAATAGATTAGGTAGGTACGGCGGAGTCACCTAGTGCAG”, 51100 fluorescence intensity (a.u.).
In the case of “TTATGAAAATATATTTAATTATTGATTTGATGAAACTAATCGGAGTCACCTAGTGCAG” it was 5790 fluorescence intensity (a.u.).
Regarding “ATTGATTTGATGAAACTAATTTACGGCACAATAGCAAATCCGGAGTCACCTAGTGCAG”, the binding signal was 57600 fluorescence intensity (a.u.).
As to “GGCAATCAATTATTAATTGATTAATTCCATGAATAGCACACGGAGTCACCTAGTGCAG”, the binding signal is 64900 fluorescence intensity (a.u.).
For the sequence “AAATATATTCAATTATTGATTTGATGAAACTAATTTCGTACGGAGTCACCTAGTGCAG”, the binding signal is 23500 fluorescence intensity (a.u.).
In the case of “ATCACCTAATCAATTGAATCCATCAATTCAAGTAGATTCACGGAGTCACCTAGTGCAG” it was 9390 fluorescence intensity (a.u.).
For “TATATATATATATATATATAGACACACACATCAACAACAACGGAGTCACCTAGTGCAG” the value was 16000 fluorescence intensity (a.u.); for “TTAATTGCTATGTTTTGACCAGTCAACGCATAGGTCGTTTCGGAGTCACCTAGTGCAG”, 15500 fluorescence intensity (a.u.).
Turning to “ATTGCACAGATTGTGACTAATTTGCGAGACGAATCTTTTACGGAGTCACCTAGTGCAG”, the binding signal is 7340 fluorescence intensity (a.u.).
For “TTGGAATTTGGGGATTGGGAAGAGAGAAATCAGATTGGAACGGAGTCACCTAGTGCAG” the value was 4300 fluorescence intensity (a.u.).
In the case of “CGGAAGATTGGAATGGAAATCGGAGAGAGCAGGGGCGGTGCGGAGTCACCTAGTGCAG” it was 12800 fluorescence intensity (a.u.).
